Source: PubChem (several laboratories)
Most compounds without a hit are left out; they make up all but 8.7% or so of the library.
PostGolgi ctrl – inhibits growth of the yeast control strain; inhibition, % at 10 µM; efflux-deficient yeast background strain, growth absorbance A615, 16 h; 98,000 tested, 5% active
TNAP act DEA – human TNAP activation, intermediate phosphate acceptor. activation factor at 20 µM. P05186. purified TNAP, CDP-star luminescence, 100 mM DEA, 30 min; stronger effect = higher value; scale: 0 levamisole-inhibited, 1 vehicle-only enzyme. 64,000 tested, under 10 active. AID 813;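 active = activation factor of at least 2 at 20 µM, relative to controls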
Cav3 T inh – human Cav3.2 channel inhibition, primary screen. B-score at 10 µM. Cav3.2-expressing cells, Fluo-4 calcium fluorescence FDSS; stronger effect = lower value. O95180. 100,000 tested, 4% active;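 active = single-dose well whose peak fluorescence ratio is a statistical outlier from its plate by either plate-standardised score or position-corrected B-score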
hDAT+cocaine – changed human dopamine transporter uptake under cocaine IC80; AID 449768; Q01959; 110,000 tested, 1.3% active; LLC-PK1 hDAT cells, [14C]-dopamine uptake with cocaine IC80; actives deviate in either direction; B-score at 10 µM;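 active = Z score or B-score, a plate-position-corrected score, falls beyond the plate's 99.7% confidence bounds, in either direction; inactive = both scores lie inside the 99.7% bounds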;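 note: scored against the spread of the other compound wells on the same plate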
Smad3 inh – Smad3 (human) transcription factor binding inhibition | 88,000 tested, 0.29% active | TR-FRET Smad3/Dy647-FoxH1 peptide binding, europium anti-His | inhibition, % at 25 µM;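 active = compounds that reduce the energy-transfer binding signal between the protein and its labelled peptide by more than half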;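 note: 0% = Smad3 plus labelled peptide maximal FRET and 100% = peptide-only background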
PostGolgi yeast – growth inhibition of a yeast mutant, post-Golgi transport screen | post-Golgi transport phenotypic cell assay | inhibition, % at 10 µM | 98,000 tested, 0.9% active | AID 739;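 note: yeast cells grown in 1536-well plates; yeast grown about 18 h at 30C before absorbance read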
* = called active by the depositor; . = not tested or not shown. Cut-off read from the data, not from the text of the source, unless noted: active = inhibition above about 30%; inactive = the rest.

SMILES	PostGolgi ctrl	TNAP act DEA	Cav3 T inh	hDAT+cocaine	Smad3 inh	PostGolgi yeast
CCOC(=O)c1sc(NC(=O)CSc2nnc(C(C)C)n2C)nc1C	.	.	-0.2	1.1	-4	.
CCOC(=O)N1CCN(Cc2nc3c(c(=O)n(C)c(=O)n3C)n2Cc2cc(C)ccc2C)CC1	.	1	.	.	-11	.
Cc1cccc2cc(CN(Cc3nnnn3Cc3ccco3)C3CCCC3)c3nnnn3c12	43*	0.9	.	-7.4*	12	17
COc1cccc(N2CCN(C3CC(=O)N(c4ccc(Cl)c(Cl)c4)C3=O)CC2)c1 (stereo not given)	13	0.9	-6.4*	-0.35	13	0
O=C(c1cnn2c1NC(c1ccco1)CC2C(F)(F)F)N1CCN(c2cccc(Cl)c2)CC1 (stereo not given)	65*	0.8	-4.2*	0.38	-4	1
O=C1C(Nc2cccc(O)c2)=C(N2CCCCC2)C(=O)c2ccccc21	-9	.	-0.85	-2.7*	.	-6
COC(=O)/C=c1/s/c(=C(\C#N)C(=O)NCc2ccco2)n(-c2ccccc2)c1=O	20	1.1	0.65	-1.1	6	0
S=c1[nH]nc(C2CCCCC2)n1/N=C/c1ccc(Br)s1	-7	.	0.87	0.41	.	1
CC(=O)/C=C\c1cn(-c2ncc(C(F)(F)F)cc2Cl)c2ccccc12	23	.	.	0.019	.	-8
CCOC(=O)/C=C1\SCC(=O)N1CC(=O)NC(C)C	9	.	0.3	0.75	.	11
NS(=O)(=O)c1ccc(N=Nc2c[nH]c(=O)c(O)c2)cc1	.	.	.	.	78*	.
CC(C)Cn1c(=O)c(C(=O)Nc2ccncc2)c(O)c2ccccc21	.	1	.	.	36	.
N#Cc1ccccc1Cn1c(=O)n(C2CCCC2)c(=O)c2ccccc21	30*	.	-5.1*	0.19	-11	5
O=C1C2C3C=CC(C3)C2C(=O)N1/N=C/c1cn(Cc2ccc(F)cc2)c2ccccc12 (stereo not given)	37*	.	-3.4	0.83	.	-11
O=S(=O)(O)c1ccc(NN(c2c(O)ccc3ccccc23)S(=O)(=O)O)cc1	.	.	.	.	99*	.
Cc1ccnc(NC2OC(=O)c3ccccc32)c1 (stereo not given)	10	.	0.92	-1.7	0	2
O=C(Nc1sc2c(c1C(=O)NC1CC1)CCCCCC2)c1ccco1	57*	1	-0.073	-0.25	-26	16
CC(C)(C)n1nc2c(c1NC(=O)c1ccc(S(=O)(=O)N3CCCC3)cc1)CSC2	7	0.9	-3.5*	0.24	-12	2
CC(=O)Nc1cccc(C(=O)OC(C(=O)c2ccc(C)cc2)c2ccccc2)c1 (stereo not given)	33*	.	-0.029	2.2	.	-11
O=C1CC(NCCC2=CCCCC2)C(=O)N1c1cccc(Cl)c1Cl (stereo not given)	12	.	-3.4*	3.5*	.	6
O=C(CSc1nc2sc3c(c2c(=O)n1-c1ccccc1)CCCC3)NCc1ccco1	32*	0.9	.	.	.	-1
O=C(Nc1nnc(-c2ccccc2)o1)c1ccc(Cl)cc1	74*	0.9	-3.2	-1.1	17	110*
C=C(C)c1cccc(C(C)(C)NC(=O)N2CCC(C)CC2)c1	-2	.	-1.6	-0.71	-6	-3
Cc1cc(C(=O)N[C@H](c2ccccc2)[C@@]2(C)C[C@@H]2[C@@H](C)C(=O)Nc2ccc3ccccc3c2)no1	.	.	-0.034	-0.93	.	.
C/C(=N\NC(=S)Nc1cccc(C)c1)c1ccccc1	33*	.	-1.3	0.47	.	-1
SMILES	PostGolgi ctrl	TNAP act DEA	Cav3 T inh	hDAT+cocaine	Smad3 inh	PostGolgi yeast
CCOC(=O)CNc1nc(C(C)(C)C)nc2c1nnn2Cc1ccccc1Cl	19	0.9	-1.7	0.71	-1	-3
CC(Oc1ccccc1)C(=O)N1CCC2(CC1)Oc1ccc(F)cc1C(=O)C21CC(c2ccccc2)=NO1 (stereo not given)	.	.	-4*	-0.8	.	.
Cc1ccc(-n2nc3c(c2NC(=O)c2cccs2)CSC3)cc1	-6	0.9	-6.3*	0.19	9	11
COc1cccc(C(=O)Nc2cc(NC(=O)c3ccco3)ccc2OC)c1	4	0.9	-0.14	2.6	7	-4
Cc1cc(=O)n(CC(C)C)c(O)c1C#N	5	0.9	0.87	0.34	0	-4
O=C(CCC(=O)c1ccc(Oc2ccccc2)cc1)Nc1ccc(Cl)cc1Cl	1	.	-2.8	-0.99	.	1
